A selection: hits, their analogues and other compounds. The true share with any hit is near 14%.
USP17 block – human USP17-like deubiquitinase inhibition; A8MUK1; purified USP17, Ub-rhodamine cleavage fluorescence, 3 h; inhibition, % at 50 µM; hit rate 6.5% among 47,000
USP10 block – inhibitors of human USP10 deubiquitinase. purified USP10, Ub-rhodamine fluorescence, 60 min. inhibition, % at 20 µM. hit rate 1.1% among 47,000. AID 1645856
USP8 inh – blocks human USP8 ubiquitin-rhodamine cleavage. AID 1645853. purified USP8, Ub-rhodamine cleavage fluorescence, 30 min. hit rate 4.2% among 47,000. inhibition, % at 20 µM. P40818
USP30 inh – human USP30 deubiquitinase inhibition; inhibition, % at 25 µM; purified USP30, Ub-rhodamine cleavage fluorescence; AID 1645860; Q70CQ3; hit rate 5.3% among 47,000
USP28 block – inhibitors of human USP28 deubiquitinase; inhibition, % at 25 µM; hit rate 3% among 47,000; Q96RU2; purified USP28, Ub-rhodamine cleavage fluorescence, 30 min
* marks the source's active call; other numbers are inactive results. Cut-off read from the data, not from the text of the source: active = inhibition above about 30%; inactive = the rest.

For Cc1cccc(NC(=O)c2cc3cccnc3n(C)c2=O)c1 the results were USP17 block -1, USP10 block -2, USP8 inh -8, USP30 inh -36 and USP28 block 31*.
For Cc1ccc(CNC(=O)Cn2c(=O)c3sccc3n(CC(=O)Nc3ccc(Br)cc3)c2=O)cc1 the results were USP17 block 10, USP10 block 3, USP8 inh 23, USP30 inh 26 and USP28 block 10.
O=C(NCc1ccccc1)c1ccc(-c2cccnc2)nc1 was read as USP17 block 4, USP10 block 2, USP8 inh 3, USP30 inh 1 and USP28 block -10.
Screening CCOc1ccccc1C(=O)Oc1ccc2c(C)cc(=O)oc2c1 returned USP17 block 59*, USP10 block 10, USP8 inh 35*, USP30 inh 31* and USP28 block 8.
`N#Cc1cccc(S(=O)(=O)N2CC[C@@H]3CN(C(=O)c4ccccc4)[C@@H]3C2)c1` gave USP17 block -4, USP10 block -2, USP8 inh 3, USP30 inh -14 and USP28 block -12.
`Cc1noc(/C=C/Nc2ccc(OC(F)(F)F)cc2)c1[N+](=O)[O-]` gave USP17 block -6, USP10 block 10, USP8 inh 41*, USP30 inh -25 and USP28 block -19.
`COc1ccc(NC(=O)C2CCCN(S(=O)(=O)N3CCCCCC3)C2)cc1` (centres undefined) gave USP17 block 51*, USP10 block 1, USP8 inh 18, USP30 inh 6 and USP28 block 16.
Cc1nnc(NC(C)c2ccccc2)[nH]c1=O (centres undefined) was read as USP17 block 5, USP10 block -3, USP8 inh 0, USP30 inh 16 and USP28 block 2.
COc1cc2[nH]c(C(=O)NCCC3=CCCCC3)cc2c(OC)c1OC was read as USP17 block 0, USP10 block 1, USP8 inh 4, USP30 inh -14 and USP28 block 18.
Screening COc1ccccc1-c1cc(=O)n(CC(=O)NC(C)c2cccc3c2OCCO3)c2c1CCCC2 (centres undefined) returned USP17 block -1, USP10 block -4, USP8 inh 8, USP30 inh -14 and USP28 block 14.
CCN(c1cccc(C)c1)S(=O)(=O)c1ccc2c(c1)NC(=O)CC(C)S2 (centres undefined) was read as USP17 block 0, USP10 block 6, USP8 inh -1, USP30 inh 0 and USP28 block -2.
Screening Cc1ccc(C)c(NC(=O)Cn2cc(C(=O)C3CC3)c3ccccc32)c1 returned USP17 block 62*, USP10 block 46*, USP8 inh 93*, USP30 inh 76* and USP28 block 57*.
Cn1c(=O)cc(C(=O)Nc2cc(C(F)(F)F)cc(C(F)(F)F)c2)[nH]c1=O was read as USP17 block 21, USP10 block 12, USP8 inh 20, USP30 inh 36* and USP28 block 12.
CCOC(=O)N1CCN(S(=O)(=O)c2ccc(C(=O)Nc3ccc(Br)cc3)cc2)CC1 was read as USP17 block 88*, USP10 block 11, USP8 inh 5, USP30 inh 28 and USP28 block 8.
For COc1ccc(-c2nc(NC(=O)Cn3ccc(C(F)(F)F)n3)sc2C)cc1 the results were USP17 block 19, USP10 block 13, USP8 inh 7, USP30 inh 5 and USP28 block 13.
For COc1ccc(S(=O)(=O)c2nnn3c2nc(Nc2ccccc2)c2ccccc23)cc1 the results were USP17 block -2, USP10 block -7, USP8 inh -2, USP30 inh -13 and USP28 block -52.
`Oc1ccc(-c2nnc(Nc3ccc(Cl)c(Cl)c3)c3ccccc23)cc1` gave USP17 block 49*, USP10 block 21, USP8 inh 53*, USP30 inh -29 and USP28 block 20.
`CCc1nnc2ccc(-c3noc(COc4ccc(F)cc4)n3)cn12` gave USP17 block 0, USP10 block -1, USP8 inh 3, USP30 inh 3 and USP28 block 26.
`Cc1c(CC(=O)N[C@@H](CSCc2ccccc2)C(=O)O)c(=O)oc2cc(O)c(Cl)cc12` gave USP17 block 19, USP10 block 1, USP8 inh 15, USP30 inh 17 and USP28 block 11.
For Cc1ccc(C)c(-c2cc3c(=O)n(Cc4noc(CN5CCCCC5)n4)ccn3n2)c1 the results were USP17 block -9, USP10 block -2, USP8 inh -10, USP30 inh -52 and USP28 block 71*.
COc1cc(C(=O)OCc2csc(-c3ccccc3)n2)ccc1OCC(=O)Nc1ccc(F)cc1 was read as USP17 block 49*, USP10 block -6, USP8 inh 6, USP30 inh -66 and USP28 block -2.
Screening CCC/C=C\C#CC/C=C\CCCCCCCC(=O)O returned USP17 block 63*, USP10 block 6, USP8 inh -15, USP30 inh -87 and USP28 block 69*.
For Cc1ccc2nc(N3C(=O)c4oc5ccccc5c(=O)c4C3c3ccc(C)o3)sc2c1 (centres undefined) the results were USP17 block 40*, USP10 block 7, USP8 inh 10, USP30 inh 41* and USP28 block 13.
For Cc1ccc2nc(C3CN(CC(=O)Nc4ccccc4F)C3)[nH]c2c1 the results were USP17 block -2, USP10 block 2, USP8 inh 0, USP30 inh 0 and USP28 block -5.
For CCOc1ccc(NC(=O)Cn2cc(-c3ccccc3)c3ncn(C4CC4)c(=O)c32)cc1 the results were USP17 block -44, USP10 block -14, USP8 inh -9, USP30 inh -308 and USP28 block -16.
For O=C(Nc1ccccc1)c1ccc(N2CCCC2)c([N+](=O)[O-])c1 the results were USP17 block -22, USP10 block 6, USP8 inh -58, USP30 inh -7 and USP28 block 15.
Screening O=C(NCCc1cccnc1)c1nc(-c2cn(-c3nccs3)cn2)n2ccccc12 returned USP17 block 45*, USP10 block -11, USP8 inh -16, USP30 inh -108 and USP28 block -5.
COc1ccc(Cn2c(CO)cnc2SCC(=O)Nc2cccc(F)c2)cc1 was read as USP17 block -16, USP10 block 0, USP8 inh -12, USP30 inh -23 and USP28 block -15.
For COc1ccccc1OCc1ccc(C(=O)Nc2ccc(F)cc2C)cc1 the results were USP17 block 53*, USP10 block 7, USP8 inh 0, USP30 inh 13 and USP28 block -2.
CC(C)c1cc(C2CCCN2C(=O)c2cc(-c3ccccc3)on2)no1 (centres undefined) was read as USP17 block -45, USP10 block 4, USP8 inh -22, USP30 inh -151 and USP28 block -58.
Screening CCC(C)c1ccc(NC(=O)COc2nc3ccccc3nc2C)cc1 (centres undefined) returned USP17 block 47*, USP10 block -12, USP8 inh -5, USP30 inh -4 and USP28 block -6.

Assay outcomes as filed in PubChem BioAssay.
